The values below come from PubChem BioAssay.

Experiment [1] deals with Wnt5a (protein binding on small-molecule microarray). As to the kind of experiment: small molecules binding Wnt5a protein – biophysical, small-molecule microarray, 635/667 nm fluorescence, primary screen (AID 1142).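 Further: fluorescence read at 667 nm with signal to noise per printed feature.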 The settings on record: 635 nm fluorescence, higher = more signal.
Experiment [2] is described as follows: ATP-based viability of Huh7 replicon cells – cell-based, CellTiter-Glo luminescence, basal, 48 h, cytotoxicity control for HCV replication inhibitor project, primary screen (AID 1143).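 Further: Huh7 hepatoma cells carrying a hepatitis C replication reporter with no stimulus; test concentration not given here.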 To be noted: higher = more signal, called active from +8 up or from −8 down. (In antiviral work, replicon cells carry a viral genome segment that copies itself.)
Experiment [3] can be described thus: Pseudomonas biofilm growth suppression – PAO1 strain, BacTiter-Glo luminescence, LB-PBS, primary screen (AID 1144). The settings on record: P. aeruginosa PAO1 biofilm, 12 h, higher = more signal.
The nature of experiment [4]: basal CRE-LacZ reporter activity in PC12 – cell-based, unstimulated, primary screen (AID 1145). To be noted: no forskolin, luminescence, 4.5 h, higher = more signal, called active from +8 up or from −8 down.
Experiment [5] can be described thus: forskolin-driven CRE-LacZ activity in PC12 – cell-based, CRE-LacZ reporter, forskolin-stimulated, primary screen (AID 1146).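 Further: PC12 cells with 6xCRE LacZ reporter stimulated by forskolin 10 µM; beta-galactosidase reporter signal reflecting CREB driven transcription.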 To be noted: luminescence, 4.5 h, higher = more signal, called active from +8 up or from −8 down.
In experiment [6] the target is Streptavidin (Streptomyces avidinii) (UniProt P22629). As to the kind of experiment: compounds binding control protein streptavidin – biophysical, small-molecule microarray, 635/667 nm fluorescence, artefact control for SMM compound annotation, primary screen (AID 1147).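 Further: signal reflects streptavidin binding to arrayed compounds as a control protein.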 To be noted: higher = more signal.
The nature of experiment [7]: probe aInhba binding on compound microarray – biochemical, small-molecule microarray, 635/667 nm fluorescence, primary screen (AID 1148).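 Further: score merges 667nm spot fluorescence with signal-to-noise for antibody binding to printed compounds.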 To be noted: higher = more signal.
Experiment [8] has as its target Torsin-1A (Homo sapiens) (UniProt O14656). As to the kind of experiment: TOR1A wild-type binding on microarray – cell lysate, small-molecule microarray, lysate, 635/667 nm, primary screen (AID 1149). To be noted: COS7 hTOR1A-WT lysate, 635 nm fluorescence, higher = more signal.
Experiment [9] shares this target. As to the kind of experiment: torsin A mutant lysate binding on microarrays – cell lysate, small-molecule microarray, COS7 lysate, 635/667 nm fluorescence, primary screen (AID 1150).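 Further: score pools 667 nm emission and signal to noise measuring lysate protein binding.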 The settings on record: COS7 hTOR1A mutant lysate, 635 nm fluorescence, higher = more signal.
For experiment [10], the system named is Sonic hedgehog protein (Shh). As to the kind of experiment: Sonic hedgehog microarray binding compounds – biochemical, small-molecule microarray, 635/667 nm fluorescence, primary screen (AID 1151).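 Further: Shh protein binding to compounds spotted on small-molecule microarray slides; score combines spot fluorescence intensity with signal-to-noise across triplicate slides.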 The settings on record: 635 nm fluorescence, higher = more signal.

Calls of active or inactive are those of the source. Unless noted, how the calls were made is not given here.

Sequence of Streptavidin (Streptomyces avidinii) (P22629 whole entry, looked up): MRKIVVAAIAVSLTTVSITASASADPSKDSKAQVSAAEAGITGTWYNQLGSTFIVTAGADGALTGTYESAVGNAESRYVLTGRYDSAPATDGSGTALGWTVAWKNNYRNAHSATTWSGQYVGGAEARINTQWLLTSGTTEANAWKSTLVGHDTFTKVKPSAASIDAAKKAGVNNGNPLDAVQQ
Sequence of Torsin-1A (Homo sapiens) (O14656 whole entry, looked up): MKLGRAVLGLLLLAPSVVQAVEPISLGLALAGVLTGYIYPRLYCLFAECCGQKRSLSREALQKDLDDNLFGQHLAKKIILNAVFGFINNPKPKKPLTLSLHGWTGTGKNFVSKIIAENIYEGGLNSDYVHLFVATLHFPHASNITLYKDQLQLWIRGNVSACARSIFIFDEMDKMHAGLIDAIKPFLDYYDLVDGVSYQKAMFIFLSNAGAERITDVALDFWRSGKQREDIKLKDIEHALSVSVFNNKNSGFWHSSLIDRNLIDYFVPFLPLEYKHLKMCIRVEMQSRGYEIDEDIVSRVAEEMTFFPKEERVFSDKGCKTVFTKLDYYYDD

With `C=CCOC(=O)[C@H]1[C@@H]2C(=O)O[C@@H](c3ccccc3)[C@@H](c3ccccc3)N2[C@@H](c2ccc(OCCOC(=O)[C@@H]3C[C@@H]4C(=O)N[C@@H](CCCCN(C)C)C(=O)N4[C@@H]3c3ccc(O)cc3)cc2)[C@]12C(=O)Nc1ccc(I)cc12`, the composite z-score in experiment [1] is 0.451; in [6] it was 0.218; in experiment [7], 0.0082; with Torsin-1A (Homo sapiens) [8], 1.22; with Torsin-1A (Homo sapiens) [9], 0.671; in experiment [10], 1.71. For the same compound, the z-score in [2] is -0.135 (inactive); in experiment [3] it was -1.02 (inactive); in experiment [4], -0.935 (inactive); in [5], 1.04 (inactive).

Take `COCCCNC(=O)[C@@]1(Cc2ccccc2)N=C(c2ccc(OCCCO)cc2)O[C@H]1c1ccccc1`: the composite z-score in [1] amounted to 1.3; in experiment [6] it was 2.34; in [7], 0.786; with Torsin-1A (Homo sapiens) [8], 0.268; with Torsin-1A (Homo sapiens) [9], 1.16; in [10], 0.0157. The z-score was -1.99 (inactive) in experiment [2], 0.669 (inactive) in experiment [3], -0.0249 (inactive) in experiment [4] and -0.437 (inactive) in [5].

For the compound `O=C(NCc1ccc(F)cc1)[C@H]1C[C@H]2C(=O)N[C@@H](Cc3ccccc3)C(=O)N2[C@H]1c1ccc(O)cc1`, the composite z-score in experiment [1] is -0.0011; in experiment [6] it was -0.507; in [7], -0.206; with Torsin-1A (Homo sapiens) [8], 1.08; with Torsin-1A (Homo sapiens) [9] it was 1.37; in experiment [10], 1.1. Further, the z-score is -0.411 (inactive) in experiment [2], 0.506 (inactive) in [3], -0.801 (inactive) in experiment [4] and -0.887 (inactive) in experiment [5].

Turning to `CN(C)CCCNC(=O)[C@@]1(C)c2ccccc2C(=O)N(Cc2cc(F)cc(C(F)(F)F)c2)[C@H]1c1ccc(CO)cc1`, the composite z-score is -0.569 in [1]; -0.432 in experiment [6]; -0.179 in experiment [7]; -1.2 with Torsin-1A (Homo sapiens) [8]; 0.301 with Torsin-1A (Homo sapiens) [9]; -0.335 in experiment [10]. Besides, the z-score in experiment [2] is -1.69 (inactive); in [3], 1.25 (inactive); in [4], -0.0888 (inactive); in [5], 0.506 (inactive).

As for `COCCOC(=O)N1C(=O)[C@@]2(c3cc(C#CCCO)ccc31)[C@H](c1ccc(OCCO)cc1)N1[C@H](c3ccccc3)[C@H](c3ccccc3)OC(=O)[C@H]1[C@@H]2C(=O)N1CCN(c2ncccn2)CC1`, the composite z-score in [1] was -0.0738; in [6] it was 0.782; in experiment [7] it was 0.0947; with Torsin-1A (Homo sapiens) [8] it was 0.546; with Torsin-1A (Homo sapiens) [9], 0.28; in experiment [10], 1.43. Also, the z-score in experiment [2] is -0.361 (inactive); in experiment [3], 0.97 (inactive); in experiment [4], 0.334 (inactive); in experiment [5] it was 0.653 (inactive).

As for `O=C(NCc1ccccc1)[C@@]1(CCS(=O)(=O)c2ccccc2)N=C(c2ccc(OCCCO)cc2)O[C@H]1c1ccccc1`, the composite z-score is 0.794 in experiment [1]; 1.8 in experiment [6]; 0.212 in experiment [7]; 1.35 with Torsin-1A (Homo sapiens) [8]; 1.16 with Torsin-1A (Homo sapiens) [9]; -0.756 in experiment [10]. Besides, the z-score in experiment [2] was -2.09 (inactive); in experiment [3] it was -0.847 (inactive); in experiment [4], -0.435 (inactive); in [5] it was -0.516 (inactive).

Take `O=C(NCc1ccccc1)[C@@]1(Cc2ccccc2)N=C(c2ccc(OCCCO)cc2)O[C@H]1c1ccccc1`: the composite z-score in experiment [1] is 0.209; in experiment [6] it was 1.15; in experiment [7], 0.161; with Torsin-1A (Homo sapiens) [8] it was 0.924; with Torsin-1A (Homo sapiens) [9], 0.918; in experiment [10], -0.183. Besides, the z-score in experiment [2] was -3.5 (inactive); in experiment [3], -0.883 (inactive); in experiment [4], -0.183 (inactive); in experiment [5], -0.413 (inactive).

`COCCCN1C(=O)[C@@]2(Cc3ccccc31)c1ccccc1C(=O)N(Cc1ccccc1C(F)(F)F)[C@H]2c1ccc(CO)cc1`: the composite z-score is 0.16 in [1]; 0.147 in [6]; 0.331 in [7]; -0.0888 with Torsin-1A (Homo sapiens) [8]; -0.0875 in the experiment with Torsin-1A (Homo sapiens) [9]; 0.498 in experiment [10]. Also, the z-score is 0.287 (inactive) in [2], -0.169 (inactive) in experiment [3], -0.581 (inactive) in experiment [4] and 0.255 (inactive) in experiment [5].

For `C[C@]1(C(=O)NC2CC2)c2ccccc2C(=O)N(Cc2cc(C(F)(F)F)cc(C(F)(F)F)c2)[C@H]1c1ccc(CO)cc1`, the composite z-score in [1] was 0.46; in experiment [6], 0.0956; in experiment [7] it was 0.225; with Torsin-1A (Homo sapiens) [8], 0.372; with Torsin-1A (Homo sapiens) [9], 0.329; in [10], -0.0874. Moreover, the z-score in experiment [2] was -1.38 (inactive); in experiment [3], 0.501 (inactive); in experiment [4], -0.825 (inactive); in [5] it was -1.25 (inactive).

`COCCOC(=O)N1C(=O)[C@@]2(c3cc(C#CC4=CCCCC4)ccc31)[C@H](C(=O)Nc1nc3ccccc3s1)[C@H]1C(=O)O[C@H](c3ccccc3)[C@H](c3ccccc3)N1[C@@H]2c1ccccc1OCCO`: the composite z-score worked out at 0.697 in experiment [1]; 1.19 in [6]; 0.973 in experiment [7]; 0.0595 with Torsin-1A (Homo sapiens) [8]; 0.956 with Torsin-1A (Homo sapiens) [9]; 1.49 in experiment [10]. Besides, the z-score in experiment [2] is -5.66 (inactive); in experiment [3], -1.29 (inactive); in experiment [4] it was -0.878 (inactive); in [5] it was -1.09 (inactive).

Consider `COc1ccc(COC2OC[C@]3(C)[C@H]4C5=C(CN3C(=O)OC(C)(C)C)[C@H](C)C(CO)C(CO)C5CC[C@@H]24)cc1` (stereo not given in full), for which the composite z-score in experiment [1] was determined as 0.0447; in experiment [6], 1.25; in [7], 0.483; in the experiment with Torsin-1A (Homo sapiens) [8] it was 1.32; with Torsin-1A (Homo sapiens) [9], 0.156; in [10], 0.0407. Moreover, the z-score was -0.422 (inactive) in [2], 0.669 (inactive) in experiment [3], 0.966 (inactive) in experiment [4] and 1.99 (inactive) in experiment [5].
